# Source: PubChem BioAssay (EPA / NIEHS)
# Activity calls are given as the source filed them. Rule for the calls: active = hit-call score of the fitted dose curve at least 0.9, where 1 is the maximum; inactive = score below 0.9.
# Columns and labels:
# [1] = read-out: Macrophage colony-stimulating factor (MCSF), CSF1 (gene 1435); assay: BSK_hDFCGF_MCSF: BioMAP Diversity Plus: hDFCGF Assay for Macrophage colony-stimulating factor (MCSF) Biomarker Activity (AID 2283060); conditions: primary human foreskin fibroblasts; actives raise or lower the signal
# Outline: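 M-CSF levels read by ELISA at 24 h post-dosing in human skin fibroblasts. Parallel cultures stained with SRB assessed cytotoxicity at the same time point; response fitted in both directions against the DMSO baseline.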
# [2] = BSK_hDFCGF_SRB: Viability Assessment in the BioMAP Diversity Plus: hDFCGF Assay (AID 2283061); conditions: primary human foreskin fibroblasts;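 note: cells exposed to compound for 24 h before the read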
# Outline: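 Viability was read as total protein: after 10% TCA fixation, wells were stained with 0.1% sulforhodamine B and read at 560 nm. Primary human foreskin fibroblasts were dosed for 24 h, with bidirectional fitting versus DMSO.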
# [3] = read-out: TIMP metallopeptidase inhibitor 1 (TIMP1), TIMP1 (gene 7076); assay: BSK_hDFCGF_TIMP1: BioMAP Diversity Plus: hDFCGF Assay for TIMP metallopeptidase inhibitor 1 (TIMP1) Biomarker Activity (AID 2283062); conditions: primary human foreskin fibroblasts; actives raise or lower the signal
# Outline: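 TIMP-1 measured by ELISA 24 h after chemical dosing of primary human skin fibroblasts, with gain or loss fitted relative to DMSO. Parallel SRB staining (560 nm) monitored overt cytotoxicity.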
# [4] = read-out: Matrix Metallopeptidase 1 (MMP1), MMP1 (gene 4312); assay: BSK_hDFCGF_MMP1: BioMAP Diversity Plus: hDFCGF Assay for Matrix Metallopeptidase 1 (MMP1) Biomarker Activity (AID 2283064); conditions: primary human foreskin fibroblasts; actives raise or lower the signal
# Outline: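 hDFCGF primary fibroblasts (human foreskin); chemical added; 24 h; MMP1 by ELISA; bidirectional fit vs DMSO.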
# [5] = read-out: Vascular cell adhesion molecule 1 (VCAM1), VCAM1 (gene 7412); assay: BSK_hDFCGF_VCAM1: BioMAP Diversity Plus: hDFCGF Assay for Vascular cell adhesion molecule 1 (VCAM1) Biomarker Activity (AID 2283065); conditions: primary human foreskin fibroblasts; actives raise or lower the signal
# Outline: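 ELISA readout of VCAM-1 on human dermal fibroblast primary cultures, 24 h after chemical exposure. Gain or loss of signal fitted in both directions against DMSO baseline.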
# [6] = read-out: Plasminogen activator inhibitor-1 (PAI1), SERPINE1 (gene 5054); assay: BSK_hDFCGF_PAI1: BioMAP Diversity Plus: hDFCGF Assay for Plasminogen activator inhibitor-1 (PAI1) Biomarker Activity (AID 2283066); conditions: primary human foreskin fibroblasts; actives raise or lower the signal
# Outline: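 Human foreskin fibroblast primary cells, 24 h chemical exposure; PAI-1 measured by ELISA. Bidirectional fitting relative to DMSO; parallel cultures stained with SRB for total protein to flag overt cytotoxicity.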
# [7] = read-out: Intercellular Adhesion Molecule 1 (ICAM1), ICAM1 (gene 3383); assay: BSK_KF3CT_ICAM1: BioMAP Diversity Plus: KF3CT Assay for Intercellular Adhesion Molecule 1 (ICAM1) Biomarker Activity (AID 2283067); conditions: primary human keratinocytes with fibroblasts; actives raise or lower the signal
# Outline: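 Cell-surface ICAM-1 was measured by ELISA 24 h after dosing primary human skin keratinocytes co-cultured with fibroblasts. Parallel SRB staining tracked overt cytotoxicity. Gain or loss of signal was fitted relative to DMSO.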
# [8] = read-out: Interferon-gamma inducible Protein 10 (IP10), CXCL10 (gene 3627); assay: BSK_KF3CT_IP10: BioMAP Diversity Plus: KF3CT Assay for Interferon-gamma inducible Protein 10 (IP10) Biomarker Activity (AID 2283068); conditions: primary human keratinocytes with fibroblasts; actives raise or lower the signal
# Outline: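 Signal is secreted/surface IP-10 by ELISA in a human primary skin co-culture of keratinocytes and foreskin fibroblasts, taken 24 h post-dosing; DMSO served as negative control.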
# [9] = BSK_KF3CT_SRB: Viability Assessment in the BioMAP Diversity Plus: KF3CT Assay (AID 2283069); conditions: primary human keratinocytes with fibroblasts;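 note: total protein by sulforhodamine B staining as a cytotoxicity measure; read 24 h after compound addition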
# Outline: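 Keratinocytes co-cultured with foreskin fibroblasts (human primary); chemical added, 24 h; fix 10% TCA, stain 0.1% SRB, A560. Bidirectional fit vs DMSO.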
# [10] = read-out: Interleukin-1 alpha (IL1a), IL1A (gene 3552); assay: BSK_KF3CT_IL1a: BioMAP Diversity Plus: KF3CT Assay for Interleukin-1 alpha (IL1a) Biomarker Activity (AID 2283070); conditions: primary human keratinocytes with fibroblasts; actives raise or lower the signal
# Outline: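 Chemicals were dosed onto co-cultured human keratinocytes and foreskin fibroblasts, IL-1a was quantified by ELISA at 24 h, and activity was fitted in both directions relative to DMSO controls.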
# [11] = read-out: TIMP metallopeptidase inhibitor 2 (TIMP2), TIMP2 (gene 7077); assay: BSK_KF3CT_TIMP2: BioMAP Diversity Plus: KF3CT Assay for TIMP metallopeptidase inhibitor 2 (TIMP2) Biomarker Activity (AID 2283071); conditions: primary human keratinocytes with fibroblasts; actives raise or lower the signal
# Outline: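 Co-culture of human primary keratinocytes and foreskin fibroblasts, measured 24 h after chemical dosing. TIMP-2 quantified by ELISA and fitted in both directions relative to DMSO. Cytotoxicity checked in parallel cultures by SRB total-protein staining.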
# [12] = read-out: Transforming growth factor beta 1 (TGFb1), TGFB1 (gene 7040); assay: BSK_KF3CT_TGFb1: BioMAP Diversity Plus: KF3CT Assay for Transforming growth factor beta 1 (TGFb1) Biomarker Activity (AID 2283072); conditions: primary human keratinocytes with fibroblasts; actives raise or lower the signal
# Outline: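 Human keratinocyte/foreskin fibroblast co-culture; TGF-b1 measured by ELISA 24 h after dosing, fitted bidirectionally versus DMSO. Cytotoxicity checked in parallel cultures by total protein (SRB staining, 560 nm).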
# [13] = read-out: C-C motif chemokine 2 (Homo sapiens) (UniProt P13500); assay: BSK_KF3CT_MCP1: BioMAP Diversity Plus: KF3CT Assay for Monocyte Chemoattractant Protein 1 (MCP1/CCL2) Biomarker Activity (AID 2283073); conditions: primary human keratinocytes with fibroblasts; actives raise or lower the signal
# Outline: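 ELISA read-out of MCP-1, 24 h post-dose, in primary human skin keratinocytes co-cultured with fibroblasts. Parallel SRB staining monitors cytotoxicity; changes fitted both directions relative to DMSO.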
# [14] = read-out: Matrix Metallopeptidase 9 (MMP9), MMP9 (gene 4318); assay: BSK_KF3CT_MMP9: BioMAP Diversity Plus: KF3CT Assay for Matrix Metallopeptidase 9 (MMP9) Biomarker Activity (AID 2283074); conditions: primary human keratinocytes with fibroblasts; actives raise or lower the signal;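 for AC50: MMP9 protein level quantified by ELISA in the co-culture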
# Outline: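 Human keratinocyte/foreskin fibroblast co-culture; compound added; 24 h; MMP-9 by ELISA; bidirectional fit vs DMSO baseline.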
# [15] = read-out: urokinase plasminogen activator (uPA), PLAU (gene 5328); assay: BSK_KF3CT_uPA: BioMAP Diversity Plus: KF3CT Assay for urokinase plasminogen activator (uPA) Biomarker Activity (AID 2283075); conditions: primary human keratinocytes with fibroblasts; actives raise or lower the signal
# Outline: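 ELISA readout of uPA, analyzed for signal gain or loss relative to DMSO, from a human primary keratinocyte–foreskin fibroblast co-culture measured 24 h after chemical treatment.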
# [16] = read-out: CD40, CD40 (gene 958); assay: BSK_LPS_CD40: BioMAP Diversity Plus: LPS Assay for CD40 Biomarker Activity (AID 2283076); conditions: primary human HUVEC with PBMC; actives raise or lower the signal
# Outline: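 In the LPS system of human endothelial cells with peripheral blood mononuclear cells, CD40 levels were read by ELISA 24 h post-treatment. Signal changes in either direction were fitted against the DMSO baseline, with parallel SRB protein staining.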
# [17] = read-out: Interleukin-8 (IL8), CXCL8 (gene 3576); assay: BSK_LPS_IL8: BioMAP Diversity Plus: LPS Assay for Interleukin-8 (IL8) Biomarker Activity (AID 2283078); conditions: primary human HUVEC with PBMC; actives raise or lower the signal
# Outline: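 ELISA read-out of IL-8 after 24 h chemical treatment of LPS-activated endothelial/PBMC human primary co-cultures. Changes either up or down relative to DMSO; overt cytotoxicity checked by sulforhodamine B staining in parallel wells.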
# [18] = BSK_LPS_SRB: Viability Assessment in the BioMAP Diversity Plus: LPS Assay (AID 2283079); conditions: primary human HUVEC with PBMC;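 note: total protein by sulforhodamine B absorbance as a cytotoxicity measure; measured one day after compound addition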
# Outline: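 SRB viability endpoint: cells fixed with 10% TCA, stained with 0.1% SRB, read at 560 nm, 24 h post-dose. HUVEC/PBMC co-culture; signal change in either direction scored relative to DMSO.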
# [19] = read-out: E-selectin (Homo sapiens) (UniProt P16581); assay: BSK_LPS_Eselectin: BioMAP Diversity Plus: LPS Assay for Eselectin Biomarker Activity (AID 2283077); conditions: primary human HUVEC with PBMC; actives raise or lower the signal
# Outline: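 E-selectin ELISA on LPS-stimulated endothelial cell/PBMC co-cultures, read 24 h post-treatment; gains and losses fitted against DMSO. Parallel SRB staining (0.1% SRB after 10% TCA fixation, 560 nm) flags overt cytotoxicity.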
# E-selectin (Homo sapiens), sequence (P16581 whole entry, looked up): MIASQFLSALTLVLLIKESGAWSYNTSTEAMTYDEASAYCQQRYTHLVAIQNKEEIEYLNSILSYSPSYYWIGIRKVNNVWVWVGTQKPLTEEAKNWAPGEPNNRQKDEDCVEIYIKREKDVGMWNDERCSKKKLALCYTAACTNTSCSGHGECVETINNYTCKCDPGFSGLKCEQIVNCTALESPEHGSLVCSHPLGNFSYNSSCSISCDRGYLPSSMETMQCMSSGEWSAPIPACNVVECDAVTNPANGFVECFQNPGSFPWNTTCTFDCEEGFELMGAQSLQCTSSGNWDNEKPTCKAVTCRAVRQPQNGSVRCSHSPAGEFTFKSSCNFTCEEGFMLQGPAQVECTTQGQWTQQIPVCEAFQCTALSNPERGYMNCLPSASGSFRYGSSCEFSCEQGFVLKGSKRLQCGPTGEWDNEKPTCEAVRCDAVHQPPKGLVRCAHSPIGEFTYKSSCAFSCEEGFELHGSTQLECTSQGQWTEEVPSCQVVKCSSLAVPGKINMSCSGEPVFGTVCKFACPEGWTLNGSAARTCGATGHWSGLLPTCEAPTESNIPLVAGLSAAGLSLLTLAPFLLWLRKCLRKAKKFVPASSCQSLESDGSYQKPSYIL
compound,measurement,setting,value
CC(COc1ccc(Oc2ccccc2)cc1)Oc1ccccn1 (stereo not given),outcome,[1],inactive
same,outcome,[2],inactive
same,outcome,[3],inactive
same,outcome,[4],inactive
same,outcome,[5],inactive
same,outcome,[6],inactive
same,outcome,[7],inactive
same,outcome,[8],inactive
same,outcome,[9],inactive
same,outcome,[10],inactive
same,outcome,[11],inactive
same,outcome,[12],inactive
same,outcome,[13],inactive
same,outcome,[14],inactive
same,outcome,[15],inactive
same,AC50,[16],20 µM (active)
same,outcome,[17],inactive
same,outcome,[18],inactive
COP(=O)(NC(C)=O)SC (stereo not given),outcome,[1],inactive
same,outcome,[2],inactive
same,outcome,[3],inactive
same,outcome,[4],inactive
same,outcome,[5],inactive
same,outcome,[6],inactive
same,outcome,[8],inactive
same,outcome,[9],inactive
same,outcome,[10],inactive
same,outcome,[11],inactive
same,outcome,[12],inactive
same,outcome,[13],inactive
same,outcome,[14],inactive
same,outcome,[15],inactive
same,outcome,[16],inactive
same,outcome,[17],inactive
same,outcome,[18],inactive
CON=C(C(=O)OC)c1ccccc1CON=C(C)c1cccc(C(F)(F)F)c1,outcome,[1],inactive
same,AC50,[2],4.21 µM (active)
same,AC50,[3],5.26 µM (active)
same,AC50,[4],2.74 µM (active)
same,outcome,[5],inactive
same,AC50,[6],4 µM (active)
same,AC50,[8],18 µM (active)
same,outcome,[9],inactive
same,outcome,[10],inactive
same,outcome,[11],inactive
same,outcome,[12],inactive
same,AC50,[13],6.61 µM (active)
same,AC50,[14],3.97 µM (active)
same,outcome,[15],inactive
same,AC50,[16],13.5 µM (active)
same,AC50,[19],0.25 µM (active)
same,AC50,[17],3.35 µM (active)
same,AC50,[18],6.96 µM (active)
CSc1nc(NC(C)C)nc(NC(C)C)n1,outcome,[1],inactive
same,outcome,[2],inactive
same,outcome,[3],inactive
same,outcome,[4],inactive
same,outcome,[5],inactive
same,outcome,[6],inactive
same,outcome,[7],inactive
same,outcome,[8],inactive
same,outcome,[9],inactive
same,outcome,[10],inactive
same,outcome,[11],inactive
same,outcome,[12],inactive
same,outcome,[13],inactive
same,outcome,[14],inactive
same,outcome,[15],inactive
same,outcome,[16],inactive
same,outcome,[17],inactive
same,outcome,[18],inactive
CNC(=O)Oc1cccc2c1OC(C)(C)O2,outcome,[1],inactive
same,outcome,[2],inactive
same,outcome,[3],inactive
same,outcome,[4],inactive
same,outcome,[5],inactive
same,outcome,[6],inactive
same,outcome,[7],inactive
same,outcome,[8],inactive
same,outcome,[9],inactive
same,outcome,[10],inactive
same,outcome,[11],inactive
same,outcome,[12],inactive
same,outcome,[13],inactive
same,outcome,[14],inactive
same,outcome,[15],inactive
same,AC50,[16],13.6 µM (active)
same,AC50,[19],20 µM (active)
same,AC50,[17],25.2 µM (active)
same,outcome,[18],inactive
